Five molecules from PubChem BioAssay AID2241 (Broad Institute, 2010) can be followed below.

Each structure is given as a SMILES string. Hit rate of the full screen: of about 21,000 compounds, about 110 (0.52%) were called active. Shown is part of a subset that was picked to be rich in actives. Values without a mark were called inactive.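 How the source made its calls: active means most replicate scores above 10, or exactly half above 10 with mean activity above 10; inconclusive means mean activity below 10 while half the replicates exceed 10; inactive means most replicate scores below 10.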

This assay can be described thus: caspase activation in A1-primed MEFs – cell-based, CaspaseGlo luminescence, A1 inhibitor project, primary screen (AID 2241).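 Further: effector caspase 3 and 7 activity cleaving a DEVD luciferin substrate.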 As to conditions: MEF A1-2A-BIM cells, caspase-Glo luminescence, 3 h; hits give high values; percent of clofoctol signal, DMSO as zero; concentration not given here.
On to `CN[C@@H]1C[C@H]2O[C@@](C)([C@@H]1OC)n1c3ccccc3c3c4c(c5c6ccccc6n2c5c31)C(=O)NC4`, for which the caspase activation is 81% (active). `CC1N=C(c2ccccc2)c2ccccc2N(CCCOc2ccc(F)cc2)C1=O` (stereo not given): the caspase activation was -0.726%. The value for `C[C@H]1O[C@@H](O[C@H]2CC[C@]3(CO)C4CC[C@]5(C)[C@@H](C6=CC(=O)OC6)CC[C@]5(O)[C@@H]4CC[C@H]3C2)[C@H](O)[C@H](O)[C@@H]1O[C@@H]1O[C@H](CO)[C@@H](O)[C@H](O)[C@H]1O` (stereo not given in full) was -0.142%; that for `Cc1ccc(CSc2nnc(OC(=O)N(C)C)n2-c2cccc(Cl)c2)cc1` was -0.0343%; that for `CCN(CC)C(=O)c1ccc(N(Cc2ccccc2Cl)S(C)(=O)=O)cc1` was -0.556%.
